This passage reports AC50 and outcome results from PubChem BioAssay (EPA / NIEHS).

Molecules are shown by their SMILES. Results filed as inconclusive are left out. Calls of active or inactive are those of the source. Rule for the calls: active = hit-call score of the fitted dose curve at least 0.9, where 1 is the maximum; inconclusive = response in the unintended direction; inactive = score below 0.9.

For assay [1], the target named is Muscarinic acetylcholine receptor M3 (Homo sapiens) (UniProt P20309). The experiment in a line: NVS_GPCR_hM3: NovaScreen (NVS) G Protein-Coupled Receptor Assay for human Muscarinic, M3 Receptor (AID 2283272). An outline of the steps: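 Radioligand displacement binding on human M3 receptor in CHO-derived membranes, 1 h incubation, filter-based scintillation counting. Primary screen in duplicate at 25 uM; actives followed up in concentration series; loss of signal versus DMSO.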
Sequence of Muscarinic acetylcholine receptor M3 (Homo sapiens) (P20309 whole entry, looked up): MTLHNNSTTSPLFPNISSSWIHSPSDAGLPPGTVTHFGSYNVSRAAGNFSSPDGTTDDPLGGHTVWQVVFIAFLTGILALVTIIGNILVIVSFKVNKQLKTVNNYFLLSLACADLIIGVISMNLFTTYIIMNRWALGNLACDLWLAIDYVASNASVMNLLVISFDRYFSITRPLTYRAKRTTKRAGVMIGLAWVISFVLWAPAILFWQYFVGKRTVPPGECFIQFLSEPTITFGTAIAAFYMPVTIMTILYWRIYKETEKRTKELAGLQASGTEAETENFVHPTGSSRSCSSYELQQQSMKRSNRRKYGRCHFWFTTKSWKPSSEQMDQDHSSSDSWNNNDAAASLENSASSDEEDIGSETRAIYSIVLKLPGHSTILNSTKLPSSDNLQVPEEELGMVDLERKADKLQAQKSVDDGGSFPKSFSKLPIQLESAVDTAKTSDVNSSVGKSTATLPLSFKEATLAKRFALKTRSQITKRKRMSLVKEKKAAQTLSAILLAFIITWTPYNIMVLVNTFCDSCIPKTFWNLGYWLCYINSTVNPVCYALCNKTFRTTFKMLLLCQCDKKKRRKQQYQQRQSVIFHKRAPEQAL

For assay [2], the target named is Muscarinic acetylcholine receptor M2 (Homo sapiens) (UniProt P08172). Description: NVS_GPCR_hM2: NovaScreen (NVS) G Protein-Coupled Receptor Assay for human Muscarinic, M2 Receptor (AID 2283273). An outline of the steps:
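Filter-based radiodetection read bound radioligand 1 h after dosing CHO-derived membrane protein. Single-concentration duplicates (25 uM) first, then concentration-response for actives; signal loss versus DMSO scored.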

Assay [3] concerns the target human Muscarinic, M4 Receptor, CHRM4 (gene 1132) (UniProt P08173). Description: NVS_GPCR_hM4: NovaScreen (NVS) G Protein-Coupled Receptor Assay for human Muscarinic, M4 Receptor (AID 2283274). A digest of the protocol: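 Filter-based scintillation counting of radioligand bound to CHO-expressed human M4 preparations after 1 h; loss of signal fitted versus DMSO. Initial duplicate testing at 25 uM, concentration-response follow-up for actives.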

Assay [4] has as its target Muscarinic acetylcholine receptor M5 (Homo sapiens) (UniProt P08912). Description: NVS_GPCR_hM5: NovaScreen (NVS) G Protein-Coupled Receptor Assay for human Muscarinic, M5 Receptor (AID 2283275). A digest of the protocol: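 Chemicals passing a primary duplicate screen at 25 uM were run as singleton concentration series, maximum 50 uM. Displacement of a specific radioligand from CHO-extracted receptor was read by filter scintillation after 1 h, relative to DMSO.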

Assay [5] deals with Neuropeptide Y receptor type 2 (Homo sapiens) (UniProt P49146). Description: NVS_GPCR_hNPY2: NovaScreen (NVS) G Protein-Coupled Receptor Assay for human Neuropeptide Receptor Y2 (NPY2) (AID 2283277). An outline of the steps:
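Chemicals were first tested in duplicate at 25 uM, then actives in singleton concentration series to 50 uM. Tracer binding to SK-N-MC-derived protein measured cell-free after 1 h via filter scintillation; signal loss relative to DMSO.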

In assay [6] the target is human Neurokinin, NK2 Receptor, TACR2 (gene 6865) (UniProt P21452). Description: NVS_GPCR_hNK2: NovaScreen (NVS) G Protein-Coupled Receptor Assay for human Neurokinin, NK2 Receptor (AID 2283278).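 Note: actives reduce bound radioligand signal relative to DMSO baseline.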 An outline of the steps: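 Filter-based scintillation counting measured radioligand bound to receptor extracted from CHO cells, 4 hours after compound addition. Chemicals screened first at 25 uM in duplicate, with actives retested in concentration series relative to DMSO.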
Sequence of human Neurokinin, NK2 Receptor, TACR2 (gene 6865) (P21452 whole entry, looked up): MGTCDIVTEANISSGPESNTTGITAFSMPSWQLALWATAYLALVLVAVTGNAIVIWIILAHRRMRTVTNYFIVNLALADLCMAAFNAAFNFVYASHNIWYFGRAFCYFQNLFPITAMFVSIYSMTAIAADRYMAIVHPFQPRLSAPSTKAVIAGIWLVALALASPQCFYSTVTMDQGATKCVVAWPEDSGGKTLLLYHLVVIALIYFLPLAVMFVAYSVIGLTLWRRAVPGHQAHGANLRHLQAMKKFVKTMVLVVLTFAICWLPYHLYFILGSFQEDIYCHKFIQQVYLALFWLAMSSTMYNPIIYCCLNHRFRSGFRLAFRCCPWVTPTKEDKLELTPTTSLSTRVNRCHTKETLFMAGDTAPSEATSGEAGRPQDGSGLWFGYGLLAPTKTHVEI

In assay [7] the target is human Opioid Receptor Delta 1 (Opiate D1), OPRD1 (gene 4985) (UniProt P41143). Description: NVS_GPCR_hOpiate_D1: NovaScreen (NVS) G Protein-Coupled Receptor Assay for human Opioid Receptor Delta 1 (Opiate D1) (AID 2283280). A digest of the protocol:
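Membrane preparations from CHO cells bearing the human receptor were incubated 1 h with test chemical, and bound radioligand was counted after filtration. Actives from 25 uM duplicate screening were retested in concentration-response.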

Assay [8] addresses human Thromboxane A2 Receptor (TXA2), TBXA2R (gene 6915) (UniProt P21731). Description: NVS_GPCR_hTXA2: NovaScreen (NVS) G Protein-Coupled Receptor Assay for human Thromboxane A2 Receptor (TXA2) (AID 2283282).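 Note: actives reduce bound radioligand signal relative to DMSO baseline.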 A digest of the protocol:
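Screening ran at 25 uM in duplicate, with concentration series for confirmed actives. Each test measures radioligand binding to human platelet protein after 1 h, cell-free, using filter-based scintillation detection of signal loss relative to DMSO.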

Assay [9] addresses human Orphanin, Opioid Related Nociceptin Receptor 1 (ORL1), OPRL1 (gene 4987) (UniProt P41146). The experiment in a line: NVS_GPCR_hORL1: NovaScreen (NVS) G Protein-Coupled Receptor Assay for human Orphanin, Opioid Related Nociceptin Receptor 1 (ORL1) (AID 2283283). An outline of the steps: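 Cell-free binding using HEK293-derived receptor protein: radioligand displacement measured by filter scintillation 1 hour after dosing. Primary testing at 25 uM in duplicate, followed by singleton concentration series up to 50 uM; DMSO served as negative control.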

The target in assay [10] is mouse Cholecystokinin, CCK1 Receptor (CCKA), Cckar (gene 12425) (UniProt O08786). Description: NVS_GPCR_mCCKAPeripheral: NovaScreen (NVS) G Protein-Coupled Receptor Assay for mouse Cholecystokinin, CCK1 Receptor (CCKA) (AID 2283285). A digest of the protocol: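 Chemicals were first screened in duplicate at 25 uM, with those meeting threshold (e.g., 30% inhibition) retested in singleton concentration series to 50 uM maximum. Binding of radioligand to mouse pancreatic membranes was read after 2 h by filtration and scintillation counting.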
Sequence of mouse Cholecystokinin, CCK1 Receptor (CCKA), Cckar (gene 12425) (O08786 whole entry, looked up): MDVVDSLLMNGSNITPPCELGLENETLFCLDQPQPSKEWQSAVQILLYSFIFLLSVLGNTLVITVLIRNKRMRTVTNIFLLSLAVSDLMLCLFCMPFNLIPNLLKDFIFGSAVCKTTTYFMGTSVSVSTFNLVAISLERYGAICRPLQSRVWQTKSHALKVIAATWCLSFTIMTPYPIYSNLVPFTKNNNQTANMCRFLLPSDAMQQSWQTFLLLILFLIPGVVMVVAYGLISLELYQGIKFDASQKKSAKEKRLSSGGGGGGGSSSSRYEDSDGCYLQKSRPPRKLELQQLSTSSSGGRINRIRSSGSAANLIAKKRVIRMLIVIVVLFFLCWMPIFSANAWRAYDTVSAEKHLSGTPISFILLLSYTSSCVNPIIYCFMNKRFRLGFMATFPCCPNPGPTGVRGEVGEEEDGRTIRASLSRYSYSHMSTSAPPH

Assay [11] relates to rabbit Platelet Activating Factor Receptor (PAF), gene 100354046. The experiment in a line: NVS_GPCR_rabPAF: NovaScreen (NVS) G Protein-Coupled Receptor Assay for rabbit Platelet Activating Factor Receptor (PAF) (AID 2283287). An outline of the steps:
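Rabbit platelet membrane preparation; radioligand displacement read by filter-based scintillation counting 1 h after dosing, loss of signal versus DMSO. Primary screen in duplicate at 25 uM, actives followed up in concentration series.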

For assay [12], the target named is rat Adrenergic, Alpha 1, Non-selective Receptor (Adra1), Adra1a (gene 29412) (UniProt P43140). The experiment in a line: NVS_GPCR_rAdra1_NonSelective: NovaScreen (NVS) G Protein-Coupled Receptor Assay for rat Adrenergic, Alpha 1, Non-selective Receptor (Adra1) (AID 2283289). An outline of the steps:
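Chemicals first screened in duplicate at 25 uM, then actives tested in concentration series up to 50 uM. Binding measured as displacement of radioligand from rat forebrain membrane receptors, 1 h, filtration with scintillation readout; DMSO baseline.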

For assay [13], the target named is human Opioid Receptor Mu (Opiate Mu), OPRM1 (gene 4988) (UniProt P35372). The experiment in a line: NVS_GPCR_hOpiate_mu: NovaScreen (NVS) G Protein-Coupled Receptor Assay for human Opioid Receptor Mu (Opiate Mu) (AID 2283290).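 Note: hits lower bound tracer signal versus DMSO meaning displacement of the ligand.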 An outline of the steps:
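CHO-derived receptor protein, cell-free; radioligand displacement, filtration + scintillation counting, read at 2.5 h. DMSO = negative control/baseline. Primary: 25 uM single conc, duplicate; secondary: concentration series.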

In assay [14] the target is guinea pig Serotonin, 5-Hydroxytryptamine Receptor 4 (5HT4), HTR4 (gene 100135548) (UniProt O70528). Description: NVS_GPCR_g5HT4: NovaScreen (NVS) G Protein-Coupled Receptor Assay for guinea pig Serotonin, 5-Hydroxytryptamine Receptor 4 (5HT4) (AID 2283294). A digest of the protocol: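 Compounds first screened in duplicate at 25 uM, actives followed up in concentration series. Binding measured as displacement of specific radioligand from guinea pig striatal membranes, 1 h, filter-based scintillation read-out versus DMSO baseline.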
Sequence of guinea pig Serotonin, 5-Hydroxytryptamine Receptor 4 (5HT4), HTR4 (gene 100135548) (O70528 whole entry, looked up): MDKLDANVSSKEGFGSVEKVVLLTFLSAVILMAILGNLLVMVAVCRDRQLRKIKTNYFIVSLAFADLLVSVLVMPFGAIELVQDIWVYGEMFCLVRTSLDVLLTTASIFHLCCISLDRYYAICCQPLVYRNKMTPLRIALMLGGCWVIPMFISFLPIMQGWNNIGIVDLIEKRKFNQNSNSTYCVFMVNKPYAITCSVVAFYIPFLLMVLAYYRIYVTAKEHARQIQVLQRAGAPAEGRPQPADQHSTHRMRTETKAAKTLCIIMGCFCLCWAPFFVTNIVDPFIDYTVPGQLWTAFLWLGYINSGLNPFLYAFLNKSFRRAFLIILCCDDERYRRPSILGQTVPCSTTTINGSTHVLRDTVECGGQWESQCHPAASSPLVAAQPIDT

For assay [15], the target named is rat Serotonin, 5-Hydroxytryptamine Receptor 1 (5HT1), Non-Selective Binding, Htr1a (gene 24473) (UniProt P19327). Description: NVS_GPCR_r5HT1_NonSelective: NovaScreen (NVS) G Protein-Coupled Receptor Assay for rat Serotonin, 5-Hydroxytryptamine Receptor 1 (5HT1), Non-Selective Binding (AID 2283286). An outline of the steps: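 Binding of a radioligand to rat cortex membranes is read by filtration and scintillation counting after 1 h. Compounds were screened at 25 uM in duplicate. Actives were then titrated to a top of 50 uM. DMSO is the baseline.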

Assay [16] concerns the target guinea pig Bradykinin Receptor B2 (BK2), BDKRB2 (gene 100135486) (UniProt O70526). Description: NVS_GPCR_gBK2: NovaScreen (NVS) G Protein-Coupled Receptor Assay for guinea pig Bradykinin Receptor B2 (BK2) (AID 2283292). A digest of the protocol:
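Guinea pig ileum membrane preparation incubated 1 h with radioligand and test chemical; bound counts measured after filtration. Primary duplicate screening at 25 uM, then singleton concentration series with a 50 uM top dose; DMSO as baseline.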

Sequence of human Opioid Receptor Mu (Opiate Mu), OPRM1 (gene 4988) (P35372 whole entry, looked up): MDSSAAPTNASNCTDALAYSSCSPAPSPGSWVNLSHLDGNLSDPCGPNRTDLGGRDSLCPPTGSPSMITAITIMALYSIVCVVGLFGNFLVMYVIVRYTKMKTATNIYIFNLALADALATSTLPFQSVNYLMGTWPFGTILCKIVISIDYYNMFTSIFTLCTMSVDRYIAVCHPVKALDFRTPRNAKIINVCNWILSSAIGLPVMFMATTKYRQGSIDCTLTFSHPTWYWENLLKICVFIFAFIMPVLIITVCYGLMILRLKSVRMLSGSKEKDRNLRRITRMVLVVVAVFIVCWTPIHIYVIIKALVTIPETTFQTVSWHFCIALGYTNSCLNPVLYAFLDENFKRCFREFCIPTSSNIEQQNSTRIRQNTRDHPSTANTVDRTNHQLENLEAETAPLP
Sequence of Muscarinic acetylcholine receptor M5 (Homo sapiens) (P08912 whole entry, looked up): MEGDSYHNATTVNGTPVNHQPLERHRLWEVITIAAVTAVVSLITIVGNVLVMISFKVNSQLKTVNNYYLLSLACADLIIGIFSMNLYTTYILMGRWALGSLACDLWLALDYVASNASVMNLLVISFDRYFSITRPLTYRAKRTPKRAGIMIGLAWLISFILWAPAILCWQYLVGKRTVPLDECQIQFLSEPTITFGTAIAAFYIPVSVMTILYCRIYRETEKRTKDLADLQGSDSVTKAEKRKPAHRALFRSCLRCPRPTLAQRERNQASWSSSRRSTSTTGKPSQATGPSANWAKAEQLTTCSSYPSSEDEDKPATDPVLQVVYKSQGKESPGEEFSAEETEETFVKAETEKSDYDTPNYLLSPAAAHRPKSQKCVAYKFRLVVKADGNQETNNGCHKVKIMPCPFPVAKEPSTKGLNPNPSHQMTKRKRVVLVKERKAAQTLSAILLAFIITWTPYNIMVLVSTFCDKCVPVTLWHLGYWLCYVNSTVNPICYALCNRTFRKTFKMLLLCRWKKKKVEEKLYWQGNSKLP
Sequence of human Thromboxane A2 Receptor (TXA2), TBXA2R (gene 6915) (P21731 whole entry, looked up): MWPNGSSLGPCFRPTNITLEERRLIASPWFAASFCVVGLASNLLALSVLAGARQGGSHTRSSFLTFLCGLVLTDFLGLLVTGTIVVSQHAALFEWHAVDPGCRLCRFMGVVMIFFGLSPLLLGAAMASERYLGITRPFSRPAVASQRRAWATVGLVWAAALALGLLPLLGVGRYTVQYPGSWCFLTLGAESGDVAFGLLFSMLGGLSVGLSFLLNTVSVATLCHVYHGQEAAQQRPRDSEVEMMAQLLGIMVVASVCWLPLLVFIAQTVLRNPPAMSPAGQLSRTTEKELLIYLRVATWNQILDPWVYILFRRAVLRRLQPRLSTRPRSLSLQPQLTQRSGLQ
Sequence of rat Adrenergic, Alpha 1, Non-selective Receptor (Adra1), Adra1a (gene 29412) (P43140 whole entry, looked up): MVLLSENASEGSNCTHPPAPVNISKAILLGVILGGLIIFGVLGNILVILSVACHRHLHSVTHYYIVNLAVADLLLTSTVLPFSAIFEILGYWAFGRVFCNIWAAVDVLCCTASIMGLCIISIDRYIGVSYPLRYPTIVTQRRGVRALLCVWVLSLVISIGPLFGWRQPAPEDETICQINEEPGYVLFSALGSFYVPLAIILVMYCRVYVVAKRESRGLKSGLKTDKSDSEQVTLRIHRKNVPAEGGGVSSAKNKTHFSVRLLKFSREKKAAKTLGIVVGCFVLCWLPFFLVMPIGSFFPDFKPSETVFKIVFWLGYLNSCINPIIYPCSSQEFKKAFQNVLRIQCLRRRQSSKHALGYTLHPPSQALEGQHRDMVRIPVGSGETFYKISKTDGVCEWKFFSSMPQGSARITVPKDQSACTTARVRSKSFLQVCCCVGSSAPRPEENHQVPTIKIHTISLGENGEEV
Sequence of human Opioid Receptor Delta 1 (Opiate D1), OPRD1 (gene 4985) (P41143 whole entry, looked up): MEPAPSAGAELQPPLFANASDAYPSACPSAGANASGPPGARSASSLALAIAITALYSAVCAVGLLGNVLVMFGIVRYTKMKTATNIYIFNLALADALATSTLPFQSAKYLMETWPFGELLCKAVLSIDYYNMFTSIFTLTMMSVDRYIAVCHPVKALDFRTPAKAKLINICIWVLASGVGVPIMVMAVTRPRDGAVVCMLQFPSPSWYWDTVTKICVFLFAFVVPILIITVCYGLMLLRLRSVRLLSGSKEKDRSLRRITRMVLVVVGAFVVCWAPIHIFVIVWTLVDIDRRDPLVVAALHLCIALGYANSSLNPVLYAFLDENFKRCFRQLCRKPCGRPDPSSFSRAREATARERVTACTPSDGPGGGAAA
Sequence of human Muscarinic, M4 Receptor, CHRM4 (gene 1132) (P08173 whole entry, looked up): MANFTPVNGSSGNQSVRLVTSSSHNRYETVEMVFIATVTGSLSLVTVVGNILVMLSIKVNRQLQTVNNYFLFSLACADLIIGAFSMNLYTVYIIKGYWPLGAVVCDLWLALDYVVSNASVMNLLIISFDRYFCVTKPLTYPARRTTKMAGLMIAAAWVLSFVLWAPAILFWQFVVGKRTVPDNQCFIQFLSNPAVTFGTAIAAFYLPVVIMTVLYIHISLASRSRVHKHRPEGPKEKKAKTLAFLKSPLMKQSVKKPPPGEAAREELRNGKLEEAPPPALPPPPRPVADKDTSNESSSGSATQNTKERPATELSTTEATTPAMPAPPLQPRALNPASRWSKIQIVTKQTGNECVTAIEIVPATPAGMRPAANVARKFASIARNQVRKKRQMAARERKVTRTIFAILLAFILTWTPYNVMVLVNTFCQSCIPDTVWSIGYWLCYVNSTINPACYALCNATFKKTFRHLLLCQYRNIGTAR
Sequence of Muscarinic acetylcholine receptor M2 (Homo sapiens) (P08172 whole entry, looked up): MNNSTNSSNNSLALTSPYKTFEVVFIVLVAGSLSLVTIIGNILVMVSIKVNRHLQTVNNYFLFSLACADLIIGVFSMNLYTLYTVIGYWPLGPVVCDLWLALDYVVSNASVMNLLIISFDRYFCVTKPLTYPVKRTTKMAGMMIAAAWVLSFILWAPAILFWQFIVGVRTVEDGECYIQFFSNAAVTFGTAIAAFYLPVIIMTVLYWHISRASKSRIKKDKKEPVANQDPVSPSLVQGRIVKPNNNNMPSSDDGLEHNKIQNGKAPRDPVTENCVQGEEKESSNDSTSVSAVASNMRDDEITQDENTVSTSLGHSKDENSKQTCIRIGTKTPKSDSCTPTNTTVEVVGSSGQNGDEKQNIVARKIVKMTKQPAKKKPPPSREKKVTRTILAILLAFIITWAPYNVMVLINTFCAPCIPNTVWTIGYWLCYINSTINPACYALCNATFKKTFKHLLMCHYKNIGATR

For the compound `CCOC(=O)O[C@H](C)OC(=O)c1ccc2c(c1)cc(C(=O)NC1CCN(C(C)C)CC1)n2Cc1cc(-c2ccc(Cl)s2)on1`, the AC50 in assay [1] is 5.44 µM (active); in assay [2] it was 3.64 µM (active); in assay [3], 2.17 µM (active); in assay [4] it was 1.79 µM (active); in assay [5] it was 0.0551 µM (active); in assay [6], 3.38 µM (active). Besides, the AC50 in assay [7] was 3.36 µM (active); in assay [8] it was 23.6 µM (active); in assay [9], 4.46 µM (active); in assay [10], 22.9 µM (active); in assay [11], 17.3 µM (active); in assay [12], 33.1 µM (active). The AC50 in [13] was 2.94 µM (active); in assay [14], 23.6 µM (active).
`Cc1oc2c(NC(=O)c3c(Cl)cccc3Cl)cccc2c1C(C)(C)O`: the outcome in assay [6] was inactive. In addition, in [11], the AC50 was 5.98 µM (active).
With `Cc1cc(F)ccc1-c1cc(N2CC[C@@H](O)[C@H]2CO)ncc1N(C)C(=O)C(C)(C)c1cc(C(F)(F)F)cc(C(F)(F)F)c1`, the AC50 was 15 µM (active) in assay [4]; 0.181 µM (active) in assay [6]; 15.8 µM (active) in [7]; 4.08 µM (active) in [10]; 1.38 µM (active) in [11]; 20.4 µM (active) in [12].
For `CCCCCCCCOc1ccc(C(=O)c2ccccc2)c(O)c1`, in [8], the AC50 is 25 µM (active).
As to `CC1(C)NC(=O)N(c2ccc([N+](=O)[O-])c(C(F)(F)F)c2)C1=O`, the result in assay [6] was inactive.
For `COc1cc(C(=O)NC2CCN(C)CC2)ccc1Nc1ncc2c(n1)N(C1CCCC1)CC(F)(F)C(=O)N2C`, the AC50 in [3] was 16.7 µM (active); in assay [4], 11.9 µM (active); in assay [11] it was 0.76 µM (active); in assay [12], 3.85 µM (active); in assay [13], 17.4 µM (active); in assay [16], 2.81 µM (active). Also, in [14], the AC50 was 8.4 µM (active). For the same compound, the compound was called inactive in assay [6] and in [15].
As to `Cc1cc2c(cc1C(F)(F)F)N(C(=O)Nc1ccc(Oc3cccnc3C)nc1)CC2`, the AC50 in [10] was 13.3 µM (active); in assay [14], 5.92 µM (active). The result in assay [13] was inactive.
With `CCN(Cc1cccc(S(=O)(=O)O)c1)c1ccc(C(=C2C=CC(=[N+](CC)Cc3cccc(S(=O)(=O)O)c3)C=C2)c2ccccc2S(=O)(=O)[O-])cc1`, the AC50 in assay [8] is 8.17 µM (active).
